Laboratory results: PubChem BioAssay AID504834 (National Center for Advancing Translational Sciences (NCATS), 2011)
The whole screen tested about 320,000 compounds, of which about 22,000 (6.9%) were called active. Inconclusive results (about 27%) are left out. Many of the other results were omitted from the sample, so actives are more common in it than they were. Values without a mark were called inactive. The call rests on the fitted dose curve; in most records, active means well fitted inhibition curve with a large enough effect; inconclusive means small, poorly fitted or top-dose-only effect, or another doubt; inactive means no such curve, though single readings can be large or run the other way.

Assay: Primary qHTS for delayed death inhibitors of the malarial parasite plastid, 96 hour incubation
Settings: P. falciparum luciferase reporter growth; series mostly up to 28.7 µM; activity change, negative = inhibition: at the top concentration
Outline: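 Cell-based qHTS: luciferase-tagged P. falciparum in erythrocytes (2% hematocrit, 0.05% parasitemia final) incubated with compounds for 96 hours, 37 C, 5% CO2; luciferase detection reagent then added and luminescence measured.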
On the % scale 0 is the no-effect control and ±100 the full control effect; potency means the concentration at half of the fitted maximal effect.

Structure (SMILES) | Potency | activity change, negative = inhibition [%]
COc1ccc(/C=C/C(=O)c2cc(Br)ccc(=O)c2O)cc1 | 10.4 µM (active) | 
CCN1C(=O)[C@H]2[C@@H](c3ccc(SC4CCCCC4)c(OC)c3)N[C@@](Cc3ccccc3)(C(=O)OC)[C@H]2C1=O |  | -29.2
COc1ccc(NC(=O)CN(C)C(=O)c2ccc(NC3CC3)c([N+](=O)[O-])c2)cc1 |  | -25.4
CC(C)C[C@H](CO)Nc1nc(N(C)c2cccc(Cl)c2)c2ncn(C(C)C)c2n1 | 13.1 µM (active) | 
COc1ccc(C)cc1-n1nnnc1SCC(=O)c1cc(C)n(Cc2ccco2)c1C | 10.4 µM (active) | 
O=C(O)CCCC(=O)N1N=C(c2ccco2)CC1c1ccco1 (stereo not drawn) |  | -25.2
Cc1nc(C)c(-c2nnc(-c3cccc(S(=O)(=O)N(C)C)c3)o2)cc1C(=O)NN |  | 11.1
COc1ccccc1-n1nnnc1SCC(=O)NC(=O)Cc1ccccc1 |  | 4.3
O=C(CN1CCN(C2CCS(=O)(=O)C2)CC1)N1N=C(c2ccc(Cl)cc2)CC1c1ccco1 (stereo not drawn) |  | 70.1
O=C(CSc1nc2ccccc2[nH]1)Nc1nc(-c2ccccc2)c(-c2ccccc2)o1 | 13.1 µM (active) | 
COc1ccccc1N1CC(C(=O)Nc2nnc(SCC(=O)NC(C)C)s2)CC1=O (stereo not drawn) |  | 1.01
COc1ccc(C2/C=C\CN(CC(C)C)CC(=O)N2Cc2ccc(F)cc2)cc1 (stereo not drawn) |  | -63.8
COc1cc(C(=O)NNC(=O)CN2C(=O)NC3(CCCC3)C2=O)cc(OC)c1OC |  | -17.8
CC(CC(=O)Nc1cc(C(F)(F)F)ccc1Cl)c1ccccc1 (stereo not drawn) |  | 4.23
O=C(CN1CCN(S(=O)(=O)c2ccc(F)cc2)CC1)NC1CC1 |  | -1.38
CC(=O)N1CCN(C(=O)Nc2cccc(C(F)(F)F)c2)CC1 |  | -7.32
Cc1cc(NC(=O)[C@H](C)NC(=O)c2ccco2)ccc1Br |  | -0.221
Cc1cc(=O)n2[nH]c(-c3cccc(Cl)c3)cc2n1 |  | -30.1
COC(=O)[C@@H]1CCCN1C(=O)c1cc(COc2cccc3cccnc23)on1 |  | -7.96
CN1CCN(Cc2ccccc2C(F)(F)F)CC1 |  | -13.6
COc1cccc2[nH]c(C(=O)NCCc3ccccc3)cc12 |  | 30.1
CCN(C(=O)COC(=O)C1CCN(S(=O)(=O)c2ccc(C)c(C)c2)CC1)C1CCS(=O)(=O)C1 (stereo not drawn) |  | -1.93
COc1cc(OC)c(NS(=O)(=O)c2cn(C)cn2)cc1Cl |  | -11.6
COc1cc(N2C(=O)CC3(CCCC3)CC2=O)cc(OC)c1OC |  | 11.1
CCCn1c(N)c(N(CCOC)C(=O)C2CCCC2)c(=O)[nH]c1=O |  | -14.2
COc1ccccc1N1CCN(C(=O)CCS(=O)(=O)c2ccc3c(c2)NC(=O)C(C)S3)CC1 (stereo not drawn) |  | 102
CCOc1ccc2[nH]c(C(=O)N/N=C/c3cccc(OC)c3OC)cc2c1 |  | 17.8

Structure (SMILES) | Potency | activity change, negative = inhibition [%]
O=[N+]([O-])c1ccc(Sc2n[nH]c(-c3ccco3)n2)nc1 |  | 219
O=C(NC1Cc2ccccc2C1)c1cc(COc2cccc(C(F)(F)F)c2)on1 |  | -18.1
COc1cccc(C(=O)NCCS(=O)(=O)NCC2CCCO2)c1 (stereo not drawn) |  | -1.14
CCOCCCNc1c(CC)c(C)c(C#N)c2nc3ccccc3n12 |  | -16.7
O=C(Oc1ccc(Br)cc1)c1cccnc1 |  | 30.1
O=C(O)c1ccccc1N=N/C(=N/Nc1cc(S(=O)(=O)O)ccc1O)c1ccccc1 |  | 15.8
C/C(=N/NC(=O)c1ccc(Br)o1)c1ccc(C)o1 |  | -27.2
Cc1nc2ccc(S(=O)(=O)NCC(=O)O)cc2s1 | 16.5 µM (active) | 
COc1cc(C(CCN2CCN(c3ccccc3)CC2)c2c(OC)cc(OC)c3ccc(=O)oc23)cc(OC)c1OC (stereo not drawn) | 8.28 µM (active) | 
Cc1ccc(F)c(NC(=O)CCOc2ccccc2C)c1 |  | 38.1
CCCCN(C)C(=O)c1ccc2c(c1)N(CC)C(=O)c1ccccc1S2(=O)=O | 10.4 µM (active) | 
N#CC1=C(N)N(c2ccccc2)C2=C(C(=O)CCC2)C1c1ccccc1 (stereo not drawn) | 2.08 µM (active) | 
COc1ccc(CCNS(=O)(=O)c2cccc3cccnc23)cc1OC |  | 70.3
CCOC(=O)C(C)n1cnc2scc(-c3ccc(C)c(C)c3)c2c1=O (stereo not drawn) |  | -3.94
CCOc1ccccc1NC(=S)N1CCN(c2cccc(C)c2C)CC1 | 1.65 µM (active) | 
COc1ccc(Cn2c(O)c(/C=C3/C=CC=N3)c(=O)[nH]c2=O)cc1 |  | 7.49
Cc1c(Cl)cccc1NC(=O)NCc1ccc(C)n1C |  | 8.99
COc1ccc(/C=C/C(=O)Nc2ccc3c(c2)OCCO3)cc1OC |  | -3.91
O=S(=O)(c1ccc(F)cc1)N1CCN(C(=S)NCc2ccco2)CC1 | 0.657 µM (active) | 
COc1cccc(CN(C)CC(O)COC(c2ccccc2)c2ccccc2C)c1 (stereo not drawn) | 5.86 µM (active) | 
Cc1nc2ccccc2c(=O)n1NC(=O)c1ccccc1 |  | -8.41
C=CCN1CC(C)/C(=N\O)CC1C (stereo not drawn) |  | 31.3
Fc1ccc(/C=N/Nc2nc(-c3cccnc3)nc3ccccc23)cc1 |  | 0
O=C1CCCCN1CCCC(=O)N1CCCC(Nc2ccc(F)cc2)C1 (stereo not drawn) |  | 1.89
COc1ccc(Cc2nnc(SCC(=O)Nc3ccc(C)c(C)c3)o2)cc1OC |  | 15.7
Cc1c(C(C)(C)O)[nH]c2ccc(C#N)cc12 |  | 108
